Experimental data: PubChem BioAssay

assay: plasmodial surface anion channel blockers, osmotic lysis – cell-based, P. falciparum Indochina, OD700, 18 h, primary screen (AID 1157); conditions: P. falciparum Indochina infected erythrocytes, osmotic lysis OD700, 18 h; higher = more signal, called active from +8 up or from −8 down

z-score, inactive:
CCOC(=O)[C@H](Cc1ccccc1)NC(=O)CCC1CC(OC(=O)NCc2ccc3c(c2)OCO3)CC2(CCCC(COC(=O)NCCOC)O2)O1 (stereo partly specified) -1.67
CCOC(=O)[C@H](Cc1ccccc1)NC(=O)CCC1CC(OC(=O)NCc2ccc3c(c2)OCO3)CC2(CCCC(COC(=O)NCCCN3CCCC3=O)O2)O1 (stereo partly specified) 0.151
COC(=O)[C@H](C)NC(=O)CCC1CC(OC(=O)NCCc2ccc(F)cc2)CC2(CCCC(COC(=O)NCCOc3ccccc3)O2)O1 (stereo partly specified) 0.199
O=C1CCCC=C1C(O)C1CCCCC1 (stereo unspecified) 0.0748
CCOC(=O)NN=C1C[C@@H](O)[C@@H](O)[C@@H]2[C@@H]3C(=O)N(c4ccc(F)cc4F)C(=O)[C@@H]3CC[C@H]12 -1.75
CC(=O)OC[C@H]1O[C@H](CC=NO[C@@H](C)c2cc(-c3c(C)cc(C)cc3C)no2)C=C[C@@H]1OC(C)=O 0.343
CCOC(=O)CCN1C(=O)[C@H]2[C@H]3[C@H](O)[C@H](O)CC(=NO[C@@H]4O[C@H](CO)[C@@H](O)[C@H](O)[C@H]4O)[C@H]3CC[C@H]2C1=O -0.0643
CCOC(=O)[C@H](CC(C)C)NC(=O)CCC1CC(OC(=O)NCCc2ccc(F)cc2)CC2(CCCC(COC(=O)NCc3cccc(C(F)(F)F)c3)O2)O1 (stereo partly specified) 0.127
C[C@H]1CC[C@@H](C(=O)O)N[C@@H]1c1cccc(N2CCCC2=O)c1 0.125
CC(=O)OC[C@H]1O[C@@H](ON=C2[C@H]3CCn4c(=O)n(-c5ccccc5)c(=O)n4[C@H]3[C@H](O)[C@@H]3O[C@H]23)[C@H](OC(C)=O)[C@@H](OC(C)=O)[C@@H]1OC(C)=O 0.465
CCOC(=O)[C@H](CC(C)C)NC(=O)CCC1CC(OC(=O)NCCc2ccc(F)cc2)CC2(CCCC(COC(=O)NCCCN3CCCC3=O)O2)O1 (stereo partly specified) -0.194
CC(CCC(=O)OC[C@H]1O[C@H](C#Cc2ccccc2)C=C[C@@H]1Oc1ccc(C)cc1)=NOC[C@@H](C)[C@H](OCc1ccccc1)C(C)C 0.392
CCOC(=O)[C@H](Cc1ccccc1)NC(=O)CCC1CC(OC(=O)NCc2cccc3ccccc23)CC2(CCCC(COC(=O)NCCc3ccccc3OC)O2)O1 (stereo partly specified) 0.0286
COC(=O)[C@H](C)NC(=O)CCC1CC(OC(=O)NCCc2ccc(F)cc2)CC2(CCCC(COC(=O)NCCc3ccccc3OC)O2)O1 (stereo partly specified) 0.15
CCOC(=O)NN=C1C[C@@H](O)[C@@H](O)[C@@H]2[C@@H]3C(=O)N(C[C@@H]4CCCO4)C(=O)[C@@H]3CC[C@H]12 -0.235
CON=C1c2cc(OC)ccc2O[C@H](c2cccc(OC)c2)[C@H]1O 0.245
COC(=O)[C@H](C)NC(=O)CCC1CC(OC(=O)NCc2ccc3c(c2)OCO3)CC2(CCCC(COC(=O)NCCC(C)C)O2)O1 (stereo partly specified) 0.638
C[C@H]1C=CCC(=O)OC[C@H](C)C(=O)N2CCC[C@H]2C(=O)OC1 0.0217
CCCNC(=O)OC[C@H]1O[C@H](CCON=C2C[C@@H](O)[C@@H](O)[C@@H]3[C@@H]4C(=O)N(CC)C(=O)[C@@H]4CC[C@@H]23)C=C[C@@H]1Oc1ccc(OC)cc1 0.368
COC(=O)[C@@H]1CC[C@H](C)[C@@H](c2ccc(C)cc2)N1C(=O)c1ccc(C=NO[C@@H](C)c2cc(-c3c(C)cc(C)cc3C)no2)cc1 0.662
CC(C)(C)N1C(=O)[C@H]2[C@H]3[C@H](O)[C@H](O)CC(=NNC(=O)OCc4ccccc4)[C@H]3CC[C@H]2C1=O -1.13
CO[C@@H]1COC(=O)CC=C[C@H](C)[C@H](OC)COC(=O)[C@@H]2CCCN2C(=O)CC=C[C@H]1C 0.158
Cc1cc2c(nc1C)CCCCN2CC(O)CN1CCCc2nc(-c3ccc(Br)cc3)ccc21 (stereo unspecified) 0.148
COc1ccc(O[C@H]2C=C[C@@H](C#Cc3ccccc3)O[C@@H]2CO)cc1 -0.144
C#CCCCON=C1C[C@@H](O)[C@@H](O)[C@@H]2[C@@H]3C(=O)N(C[C@@H]4CCCO4)C(=O)[C@@H]3CC[C@H]12 0.0603
O=C1[C@H]2[C@H]3[C@H](O)[C@H](O)CC(=NO[C@@H]4O[C@H](CO)[C@@H](O)[C@H](O)[C@H]4O)[C@@H]3CC[C@H]2C(=O)N1c1cccc(Oc2ccccc2)c1 0.0606
CC#CCOCCC=C1c2ccccc2[C@@H](OC)[C@@H]1C 0.0739
CCOC(=O)[C@H](CC(C)C)NC(=O)CCC1CC(OC(=O)NCc2ccc3c(c2)OCO3)CC2(CCCC(COC(=O)NCCOc3ccccc3)O2)O1 (stereo partly specified) -0.193
CON=C(C)CCN1CCCCc2nc(C)c(C)cc21 0.269
C=CC[C@@H]1C=C[C@H](ON=CC[C@@H]2C=C[C@H](OC(C)=O)[C@@H](COC(C)=O)O2)[C@@H](CO)O1 0.393
C[C@@H]1CC[C@@H](C(=O)O)N[C@H]1c1cccc(N2CCOCC2)c1 0.247
CC(=O)OC[C@H]1O[C@H](CC=NOC[C@@H](O)COCc2ccco2)C=C[C@@H]1OC(C)=O 0.515
CC(CCN1CCc2nc(-c3ccccc3)c(-c3ccccc3)cc2C1)=NO[C@H](C)c1cn([C@H](CO)Cc2ccccc2)nn1 0.293
CCOC(=O)CCN1C(=O)[C@H]2[C@H]3[C@H](O)[C@H](O)CC(=NNC(=O)OCc4ccc(OC)cc4)[C@H]3CC[C@H]2C1=O 0.0103
CC(=O)OC[C@H]1O[C@@H](ON=C(C)CCC(=O)OC[C@H]2O[C@H](C#Cc3ccccc3)C=C[C@@H]2Oc2ccc(C)cc2)[C@H](OC(C)=O)[C@@H](OC(C)=O)[C@@H]1OC(C)=O 0.612
O=C1CCCC=C1C(O)c1ccc([N+](=O)[O-])cc1 (stereo unspecified) -0.342
